Measurements: PubChem BioAssay (NCI)
About 83,000 compounds went through this panel and 20% of them were active in at least one assay; those are over-represented in the sample as a whole.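 Cell lines were cultured in 96-well plates, exposed to a single compound concentration, and assessed for percent growth 48 hours later.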 Calls of active or inactive are those of the source. Rule for the calls: active = growth percent below 10; inactive = the rest.

Each molecule was assayed on NCI-H226 lung (assay: NCI-60 one-dose screen, 48 h (100 = growth as untreated, 0 = no growth, -100 = all killed)). Conditions: 10 µM unless noted.

Row | Structure (SMILES) | growth
1 | COc1ccc2c(c1)OC1=C(C(=O)OC1)C2c1cc(OC)c2c(c1)OCO2 (stereo not given) | 21.3% (inactive)
2 | Cc1cccc(/C=N/Nc2cc(C)c3cccc(C)c3n2)n1 | 86.9% (inactive)
3 | COc1ccc(C2C=C(c3ccc(Cl)cc3)N=C3SC=C(C)N32)c(Br)c1 (stereo not given) | 59.5% (inactive)
4 | COC1=C(OC)C(=O)C(CCCCCCCCCC[P+](c2ccccc2)(c2ccccc2)c2ccccc2)=C(C)C1=O | -19.5% (active)
5 | CC1CN(c2oc(-c3ccccc3)nc2C#N)CC(C)O1 (stereo not given) | 92% (inactive)
6 | COc1ccc(Cn2cc3c(c2-c2cc(OC)c(OC)c(OC)c2)CCc2cnoc2-3)cc1 | 19.8% (inactive)
7 | COc1ccc(C2=C(c3cc(OC)c(OC)c(OC)c3)C(=O)CC2)cc1 | 46.5% (inactive)
8 | COc1ccc2c(c1)NC1=C(C(=O)OC1)C2c1cc(OC)c2c(c1)OCO2 (stereo not given) | 34% (inactive)
9 | O=[N+]([O-])c1cc(S(=O)(=O)Oc2ccccc2)ccc1Cl | 75.3% (inactive)
10 | COc1cc(NC(N)=NCCC(C)(C)Oc2ccc(C(F)(F)F)cc2)ncc1C#N | 60.3% (inactive)
11 | COc1ccc(Nc2nn3c(-c4ccccc4)cc(-c4ccccc4)nc3c2C(N)=O)c(OC)c1 | 46.4% (inactive)
12 | CC[N+](CC)=c1cc2oc3cc(N(C)C)ccc3nc-2cc1C | 79% (inactive)
13 | COc1ccc(Nc2ncccc2C(=O)NCc2cn(Cc3cccc(Oc4ccccc4)c3)nn2)cc1 | 71.7% (inactive)
14 | CN(C)CCOC(=O)Nc1ccccc1Cl | 106% (inactive)
15 | CN1CCN(Cc2ccc(NC(=O)c3cncc(C#Cc4cnc(N)c5cnccc45)c3)cc2C(F)(F)F)CC1 | -28.4% (active)
